High-throughput results deposited in PubChem by National Center for Advancing Translational Sciences (NCATS).
A selection: hits, their analogues and other compounds. The true share with any hit is near 8.7%.
HP1b chromo inh = HP1-beta chromodomain-methylated histone interaction inhibition; 390,000 tested, 0.56% active; P83916; Potency, µM (doses to about 114 µM), for the others: at the highest dose activity change, negative = inhibition, most hits filed as inhibitors; AlphaScreen HP1-beta / biotin-H3K9me3 peptide binding; further: potency means the concentration at half of the fitted maximal effect; nearly all actives have a fitted effect of over 70% in size
Target sequence (P83916 whole entry, looked up): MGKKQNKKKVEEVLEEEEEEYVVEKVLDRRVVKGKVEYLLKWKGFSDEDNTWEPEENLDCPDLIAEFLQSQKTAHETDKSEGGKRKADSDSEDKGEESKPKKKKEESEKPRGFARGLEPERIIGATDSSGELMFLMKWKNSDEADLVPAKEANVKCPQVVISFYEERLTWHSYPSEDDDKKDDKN
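HP1-beta protein (50 nM final) preincubated 30 min at room temperature with biotinylated H3(1-18)K9me3 peptide (50 nM) in PBS pH 7.4, 0.01% Tween-20, then compound added for 30 min. AlphaScreen streptavidin donor/nickel chelate acceptor beads (10 ug/mL final), 30 min dark, luminescence read.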
BAZ2B block = inhibitors of human BAZ2B bromodomain | Q9UIF8 | Potency, µM (titrated, usually from 114 µM), inactives show at the top dose activity change, negative = inhibition, actives largely listed as inhibitors | AlphaScreen BAZ2B-H3K14Ac peptide displacement | 360,000 tested, 4.4% active; further: potency means the concentration at half of the fitted maximal effect; on the % scale 0 is the no-effect control and ±100 the full control effect; nearly all actives have a fitted effect of over 60% in size
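BAZ2B 50 nM plus b-H3(5-23)K14Ac 50 nM, PBS pH 7.4/0.01% Tween-20, 30 min RT; compound added (max 110 uM), 30 min RT; streptavidin donor/Ni-chelate acceptor beads 10 ug/mL final, 20 min dark; AlphaScreen read.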
G9a inh-1 = blocks human histone lysine methyltransferase G9a | AID 504332 | 350,000 tested, 8.8% active | Potency, µM (highest dose often 102 µM), for the others: at the top dose activity, negative = inhibition, usual class: inhibitors | Q96KQ7 | G9a H3K9 monomethylation, AlphaScreen, 2 h; further: potency means the concentration at half of the fitted maximal effect; on the % scale 0 is the no-effect control and ±100 the full control effect; nearly all actives have a fitted effect of over 75% in size
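Enzyme 20 nM + cpd, 15 min RT; add b-H3K9 pep 500 nM / SAM 20 uM; 2 h RT; anti-H3K9me1 Ab 0.5 ug/mL + SA donor / anti-rabbit acceptor beads 20 ug/mL each, 10 min; AlphaScreen read.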
12-LOX inh = inhibitors of human 12S-lipoxygenase ALOX12; P18054; purified 12hLO, xylenol orange hydroperoxide absorbance; Potency, µM (doses to about 108 µM), inactives show at the top dose activity change, negative = inhibition, hits mostly inhibitors; 580,000 tested, 1.1% active; AID 1671190; further: potency means the concentration at half of the fitted maximal effect; on the % scale 0 is the no-effect control and ±100 the full control effect
Target sequence (P18054 whole entry, looked up): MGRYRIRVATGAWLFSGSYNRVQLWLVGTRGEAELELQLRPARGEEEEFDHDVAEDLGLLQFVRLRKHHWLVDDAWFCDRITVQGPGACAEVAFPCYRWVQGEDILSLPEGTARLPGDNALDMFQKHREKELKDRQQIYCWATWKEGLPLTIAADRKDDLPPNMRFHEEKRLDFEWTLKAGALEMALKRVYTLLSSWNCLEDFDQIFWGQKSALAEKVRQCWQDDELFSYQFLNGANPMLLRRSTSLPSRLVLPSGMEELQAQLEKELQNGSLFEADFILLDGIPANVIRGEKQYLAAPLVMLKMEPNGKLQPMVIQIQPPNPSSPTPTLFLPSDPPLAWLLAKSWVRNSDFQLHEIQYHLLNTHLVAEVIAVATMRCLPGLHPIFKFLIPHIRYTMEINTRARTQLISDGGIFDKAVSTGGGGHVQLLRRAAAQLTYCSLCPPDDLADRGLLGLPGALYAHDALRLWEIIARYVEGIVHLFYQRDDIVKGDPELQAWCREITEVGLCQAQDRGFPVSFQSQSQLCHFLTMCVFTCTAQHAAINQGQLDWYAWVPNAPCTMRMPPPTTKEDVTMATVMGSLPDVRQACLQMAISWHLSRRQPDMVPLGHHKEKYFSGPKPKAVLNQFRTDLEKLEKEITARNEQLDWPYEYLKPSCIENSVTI
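Purified human 12hLO (150 nM final) in 25 mM Hepes, 0.01% Triton X-100, pH 7.0 was preincubated 15 min at room temperature with compound. Then 40 uM arachidonic acid was added, 30 min. Hydroperoxide was read by Fe-XO absorbance ratio 573/405 nm.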
JMJD2A Tudor = blocks the human JMJD2A Tudor domain; 390,000 tested, 4.4% active; O75164; AlphaScreen JMJD2A-Tudor / H3K4me3 peptide binding; Potency, µM (doses to about 114 µM), for the others: at the top dose activity change, negative = inhibition, hits mostly inhibitors; further: potency means the concentration at half of the fitted maximal effect; on the % scale 0 is the no-effect control and ±100 the full control effect; nearly all actives have a fitted effect of over 50% in size
Sfp PPTase inh = inhibitors of Bacillus subtilis Sfp phosphopantetheinyl transferase; Q9F4F7; Biochemical Sfp PPTase activity, qHTS; Potency, µM, inactives show largest response in the series, negative = inhibition, most hits filed as inhibitors; 310,000 tested, 3.5% active; AID 1490;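 further: the enzyme is Sfp with the accession as filed and its product quenches rhodamine fluorescence; potency means the concentration at half of the fitted maximal effect; 0% = enzyme reaction without inhibitor and -100% = no enzyme wells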
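Fluorescence-quenching assay: 15 nM Sfp-PPTase preincubated 15 min at room temperature with compound, then 5 uM rhodamine-CoA and 12.5 uM BHQ-2-labelled YbbR peptide added. Fluorescence (ex 525/em 598 nm) read at start and after 30 min; difference gives rate.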
JMJD2E inh = confirmation of inhibitors of human JMJD2E demethylase; Recombinant JMJD2E, FDH-coupled NADH fluorescence (FDH is formaldehyde dehydrogenase); 140 tested, 93% active; Potency, µM (doses to about 56.8 µM), inactives show at the highest dose activity change, negative = inhibition, usual class: inhibitors; shares compounds with JMJD2A Tudor
FDH counter = blocks Pseudomonas putida formaldehyde dehydrogenase, flagging JMJD2E artifacts; FDH enzyme assay, NADH fluorescence kinetic; 140 tested, 10% active; Potency, µM (top dose mostly 56.7 µM), for the others: at the highest dose activity, negative = inhibition, actives largely listed as inhibitors; shares compounds with JMJD2A Tudor; AID 2680
G9a inh-2 = inhibits human G9a histone lysine methyltransferase, hit confirmation | 370 tested, 89% active | Potency, µM, most hits filed as inhibitors | AID 588344 | G9a H3K9 monomethylation, AlphaScreen, 2 h | shares compounds with JMJD2A Tudor; further: potency means the concentration at half of the fitted maximal effect; nearly all actives have a fitted effect of over 65% in size
RGS4 confirm = inhibits human RGS4, hit validation. shares compounds with JMJD2A Tudor. RGS4 GAP activity, Transcreener GDP fluorescence polarization. Potency, µM, usual class: inhibitors. 25 tested, 80% active. AID 602388
An asterisk follows results filed as active; ? = inconclusive; nt = no result shown; [ ] = dose if it differs, or a comment. The call rests on the fitted dose curve; in most records, active means well fitted curve in the direction sought with a large enough effect; inconclusive means small, poorly fitted or top-dose-only effect, or another doubt; inactive means no such curve, though single readings can be large; an effect the other way counts as inactive or inconclusive.

SMILES	HP1b chromo inh	BAZ2B block	G9a inh-1	12-LOX inh	JMJD2A Tudor	Sfp PPTase inh	G9a inh-2	others
CC(C#N)OC(=O)c1ccc(-c2ccccc2Cl)o1 (stereo not drawn)	nt	nt	nt	-40.6%	nt	nt	nt
Cn1ncc([N+](=O)[O-])c1C(=O)Nc1cccc(Cl)c1	5.7%	-0.1%	11.8%[0.501 µM]	?	-11.9%	-1.2%	nt
CN(C)c1ccc(CNC(=O)c2cccc(NC(=O)N3CCSc4ncccc43)c2)cc1	-15.0%	?	2.82µM*	6.8%	?	nt	17.8*
CC(C)(C)C(=O)Nc1ccc(N2CCCC2)cc1	25.5%	?	?	?	-8.6%	-0.2%	2.52*
CC(OC(=O)c1cccc(S(=O)(=O)N2CCOCC2)c1)C(=O)NC1CCCCC1C (stereo not drawn)	49.6%	24.1%	?	0.0%	-1.0%	nt	35.5*
COC(=O)/C(=C/c1ccco1)NC(=O)c1ccccc1	27.8%	-17.2%	?	-0.8%	-12.0%	-1.8%	nt
O=C(c1cc[n+]([O-])cc1)N1CCc2c([nH]c3ccccc23)C1c1ccccc1Cl (stereo not drawn)	21.7%	?	nt	-18.2%	-14.7%	-6.8%	nt
S=C(Nc1ccccn1)NC1CCCC1	26.4%	-23.5%	0.355µM*	44.7µM*	-18.1%	44.7µM*	3.17*
COc1ccccc1NC(=O)c1nn(C)c(=O)c2ccccc12	nt	nt	nt	15.7%	nt	nt	nt
CCN(CC)c1ccc(NC(=O)Cn2nnc(-c3cccc(OC)c3OC)n2)c(C)c1	35.2%	-0.5%	0.708µM*	-20.2%	-2.2%	13.0%	7.08*
CCN(c1ccc(NC(=O)CCc2nc3sc4c(c3c(=O)[nH]2)CCCC4)cc1)C(C)C	-20.9%	-33.4%	2.24µM*	?	?	nt	2.24*
COc1ccc(N2CCN(Cc3nc(-c4ccc(Cl)cc4Cl)no3)CC2)cc1	?	35.5µM*	2.24µM*	?	25.1µM*	-24.0%	4.48*
O=C(CC1Sc2ncnn2C1=O)Nc1ccc(Br)cc1 (stereo not drawn)	?	-2.3%	2µM*	-19.0%[57.4 µM]	25.1µM*	50.1µM*	0.178*	JMJD2E inh=3.98µM*;FDH counter=0.282µM*
CCc1ccc(C(=O)CC2(O)C(=O)N(Cc3ccc(C)cc3)c3ccccc32)cc1 (stereo not drawn)	?	10µM*	5.62µM*	?	39.8µM*	nt	nt	RGS4 confirm=23.8*
CC(Sc1ncn[nH]1)C(=O)c1c(N)n(C)c(=O)n(C)c1=O (stereo not drawn)	23.1%	8.1%	?	423.6%	-3.5%	nt	nt
COc1ccc(OC)c(CN2CCN(C(=O)c3cccc4ccccc34)CC2)c1	22.4µM*	39.8µM*	2.51µM*	?	10µM*	-29.7%	22.4*
CC(C)CCNC(=O)c1cc(=O)[nH]c2ccc(S(=O)(=O)Nc3ccc(F)cc3)cc12	nt	nt	nt	7.2%	nt	nt	nt
Cc1csc(NC(=O)CSc2nc3sc(C)c(C)c3c(=O)[nH]2)n1	?	?	?	?	0.0%[57.1 µM]	20µM*	0.893*
COc1ccc(C(C(O)C(=O)c2c[nH]c3ccccc23)N2CCN(c3ccc(OC)cc3)CC2)cc1 (stereo not drawn)	?	60.8%	?	8.9%	?	-11.3%	5.62*
CC(C)c1ccc(N2C(=O)CC(Sc3ncn[nH]3)C2=O)cc1 (stereo not drawn)	-72.5%	4.8%	1.26µM*	?	7.08µM*	56.2µM*	nt	JMJD2E inh=5.62µM*;FDH counter=0.251µM*
Cc1ccc(S(=O)(=O)N(C)C(C)c2cc3ccccc3o2)cc1 (stereo not drawn)	nt	nt	nt	6.4%	nt	nt	nt
Cc1ccc(-n2c(SCC(=O)c3c(N)n(C4CC4)c(=O)[nH]c3=O)nnc2N2CCOCC2)cc1	21.1%	-1.8%	-36.7%	18.1%	-5.4%	nt	nt
COc1ccc(N2CCN(c3nc4ccccc4nc3NS(=O)(=O)c3ccccc3)CC2)cc1	?	50.1µM*	?	0.0%	50.1µM*	10.9%	7.94*
O=C(CNC(=O)c1ccc(Br)o1)Nc1ccc(N2CCCCCC2)cc1	-11.1%	?	2.24µM*	?	?	nt	1*
Cn1c(SCc2ccccc2)nc2c1c(=O)[nH]c(=O)n2C	46.3%	10.7%	-20.2%	?	-4.7%	7.4%	nt
SMILES	HP1b chromo inh	BAZ2B block	G9a inh-1	12-LOX inh	JMJD2A Tudor	Sfp PPTase inh	G9a inh-2	others
O=S1(=O)CCC(NC(=S)N2CCCCC2)C1 (stereo not drawn)	24.7%	9.4%	11.5%[59 µM]	0.3%	-10.7%	8.9%	nt
O=C(NCC1CCCN(S(=O)(=O)c2ccc3c(c2)OCCO3)C1)c1cccs1 (stereo not drawn)	nt	nt	nt	18.3%	nt	nt	nt
CC(=O)Nc1ccc(N2CCCC2)cc1	8.8%	3.0%	?	-11.6%	-17.8%	39.8µM*	6.32*
COc1cc(/C=C2\C(=O)N(c3ccc(S(N)(=O)=O)cc3)N=C2C)ccc1OC(=O)c1ccco1	2.9%	?	?	?	?	?	nt
Cc1cc(N/N=C/c2c[nH]c3ccccc23)c2ccccc2n1	9.9%	-35.4%	nt	16.1%	-15.7%	-1.8%	nt
Cc1cccnc1N(Cc1cccs1)C(=O)Nc1cccc(Cl)c1	nt	nt	nt	-18.8%	nt	nt	nt
O=C(Cc1cccc(F)c1)N1CCC2(CC1)NC(=O)N(Cc1ccccc1Cl)C2=O	nt	nt	nt	-5.3%	nt	nt	nt
CCOc1ccc(CC(=O)Nc2sc(Cc3ccccc3)cc2C(N)=O)cc1OCC	?	-0.5%	2.51µM*	?	?	28.2µM*	6.31*
COc1ccc(C2CCCN2Cc2cccc(C)c2)cc1 (stereo not drawn)	nt	nt	nt	17.6%	nt	nt	nt
COc1cc(NC(=O)COC(=O)CCc2nc3ccccc3c(=O)[nH]2)cc(OC)c1	35.0%	nt	nt	-10.7%	-7.5%	nt	nt
Cc1ccc(C(=O)Nc2ccc(N3CCCC3)cc2)cc1	31.3%	-8.2%	1.58µM*	?	-4.1%	-6.9%	1.26*
CN(C)c1ccc(NC(=O)Nc2ccc3snnc3c2)cc1	-27.4%	-35.1%	1.26µM*	11.1%	-15.8%	-5.3%	1.59*
COc1ccc(C[C@@H](NS(=O)(=O)c2ccc(C(=O)O)cc2)C(=O)O)cc1	nt	-3.8%	-14.5%[12.7 µM]	nt	-8.3%	10.5%	nt
O=C(/C=C/c1ccccc1)Nc1ccc(N2CCCCC2)cc1	-8.2%	-31.0%	2.82µM*	-23.4%	-18.5%	14.9%	2.24*
